A selection: hits, their analogues and other compounds. The true share with any hit is near 3.2%.
PGC1a acetyl inh – lowers PGC1a acetylation signal in U2OS cells | AlphaScreen anti-acetyl-lysine; with virally co-expressed GCN5 acetyltransferase | 350,000 tested, 0.17% active | AID 651687 | inhibition, % at 15.6 µM;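 active = every replicate shows inhibition of at least 40%; inconclusive = mean inhibition at least 40% but some replicate below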
ERAP1 HTS inh – blocks human ERAP1 aminopeptidase activity | inhibition, % at 10.7 µM | 340,000 tested, 0.15% active | AID 652197 | recombinant ERAP1, Leu-AMC fluorescence, 60 min | Q9NZ08;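 active = mean replicate inhibition of at least 30%, or all replicates individually reaching that 30% level; inactive = mean below 30% and not every replicate reaching it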
INS-1E GSIS act – primary screen for activators of insulin secretion dependent on glucose, INS-1E cells, GLuc reporter luminescence; activation, % at 16.6 µM; AID 743287; INS-1E GLuc reporter insulin secretion, 2-3 h; 370,000 tested, 0.61% active;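 active = lowest replicate activation of at least 40%, so every replicate reaches that level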
CaV13 FRET inh – Primary screen for inhibitors of IQ motif and Ca2+-dependent inactivation inhibitor domain binding in CACNA1D, Förster resonance energy transfer in living cells, …. HEK cells, CFP/YFP FRET ICDI-IQ, plate reader, 10 min; percent FRET-ratio fall versus neutral wells. inhibition, % at 12.3 µM. 340,000 tested, 0.098% active;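 active = mean replicate inhibition of at least 30% and at least 1% of replicates passing that level; inconclusive = only one of the two criteria is met; inactive = neither criterion is met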
DENV2 CPE – protects cells from dengue virus 2 cytopathic effect; DENV2-infected cells, cytopathic effect rescue, plate reader; CPE inhibition, % at 9.99 µM; 350,000 tested, 1.7% active; AID 651640; in the data active = CPE inhibition above about 20%, passing the limit was not always enough; inconclusive = no clear call, values can overlap the other calls; tested in BHK-21 cells
Ecoli rRNA inh – inhibits bacterial ribosomal RNA function over humanized ribosomes; E. coli WT GFP vs humanized-ribosome RFP mutants, fluorescence, 24 h; active compounds read low; DMSO median 0, no signal -100; GFP signal change (wild-type ribosome), % (no concentration beside the values); 350,000 tested, 1.6% active;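 active = significant combined selectivity score with lowered wild-type GFP, culture density cut under 30%, mutant RFP and density less affected; inactive = any of these conditions unmet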
Large screens that a line does not name were inactive.

O=C(C[C@H]1CC[C@@H]2[C@H](COC[C@@H](O)CN2S(=O)(=O)c2ccccc2)O1)NCc1ccc2c(c1)OCO2	none (no result: CaV13 FRET inh)
C[C@@H]1CCCCO[C@@H](CN(C)C(=O)c2ccccc2)[C@H](C)CN([C@H](C)CO)C(=O)c2cc(NS(=O)(=O)c3ccc(F)cc3)ccc2O1	DENV2 CPE 22.1 (no result: CaV13 FRET inh)
COc1ccc(-c2cnc3n2CCCCC3)cc1	DENV2 CPE 44 (no result: ERAP1 HTS inh)
C[C@@H]1CN([C@@H](C)CO)C(=O)c2cc(NC(=O)Nc3ccc4c(c3)OCO4)ccc2O[C@@H](C)CCCCO[C@H]1CN(C)C(=O)C1CCCCC1	DENV2 CPE 77 (no result: CaV13 FRET inh)
CCC(C)(C)C1CCC(=NNc2nc3ccccc3[nH]2)CC1 (stereo not drawn)	none (no result: PGC1a acetyl inh)
C[C@H](CO)N1C[C@H](C)[C@H](CN(C)S(=O)(=O)c2ccc(Cl)cc2)Oc2ccc(NC(=O)Nc3ccc4c(c3)OCO4)cc2C1=O	DENV2 CPE 29.2 (no result: CaV13 FRET inh)
COc1ccc2oc(-c3ccncc3)cc(=O)c2c1	INS-1E GSIS act 53
Nc1nc(N)nc(-c2ccc(Oc3ccccc3)cc2)n1	Ecoli rRNA inh -34
O=C(c1ccccc1)N1CC(=O)N2[C@H](CO)[C@H](c3ccc(/C=C/c4ccccc4)cc3)[C@H]2C1	none (no result: PGC1a acetyl inh, ERAP1 HTS inh, CaV13 FRET inh, DENV2 CPE)
N#C/C(=N\Nc1ccc(Br)cc1)C(=N)N1CCOCC1	Ecoli rRNA inh -26.4 (no result: PGC1a acetyl inh)
Cc1ccc(SCC(=O)Nc2ccc(S(=O)(=O)Nc3nccs3)cc2)cc1	Ecoli rRNA inh -37 (no result: PGC1a acetyl inh, DENV2 CPE)
Cc1c(C(=O)N2CCN(C)CC2)oc2ccc(Br)cc12	none (no result: ERAP1 HTS inh)
O=C(C1=C[C@@H](C2CCCCC2)C[C@@H](OCc2ccc(CO)cc2)O1)N1CCOCC1	none
COC(=O)C[C@H]1CC[C@@H]2[C@@H](COc3ccc(NC(=O)c4cccs4)cc3C(=O)N2C)O1	none (no result: ERAP1 HTS inh, CaV13 FRET inh)
COc1ccc(NC(=O)Nc2ccc3c(c2)[C@@H]2C[C@@H](CC(=O)NCc4ccccn4)O[C@H](CO)[C@@H]2O3)cc1	none (no result: CaV13 FRET inh)
Nc1ccc(/C=C/C(=O)c2cccs2)cc1	DENV2 CPE inconclusive
COc1cccc(-c2ccc3c(c2)[C@@H]2[C@@H](CCN2C(=O)Cc2ccncc2)[C@@H](CO)N3)c1	DENV2 CPE inconclusive (no result: CaV13 FRET inh)
Cc1ccc(CSc2nnc(C(F)(F)F)n2Cc2ccc(F)cc2)cc1	Ecoli rRNA inh -27.1 (no result: INS-1E GSIS act)
O=C(NCc1ccc(F)cc1)[C@H]1[C@H](CO)[C@H]2Cn3c(cccc3=O)[C@@H]1N2CC1CCCC1	DENV2 CPE 43 (no result: PGC1a acetyl inh, CaV13 FRET inh)
COc1ccc(Br)c(Cn2c(C)c(C(=O)NCc3ccc4c(c3)OCCO4)sc2=O)c1	CaV13 FRET inh 47 (no result: PGC1a acetyl inh, ERAP1 HTS inh)
O=C(C[C@H]1CC[C@H](NS(=O)(=O)c2ccccc2)[C@@H](CO)O1)N1CCC(Cc2ccccc2)CC1	DENV2 CPE inconclusive (no result: CaV13 FRET inh)
CC(C)NC(=O)Nc1ccc2c(c1)CC(=O)N([C@@H](C)CO)C[C@@H](C)[C@H](CN(C)C(=O)NC1CCCCC1)O2	DENV2 CPE inconclusive (no result: CaV13 FRET inh)
COc1ccccc1NC(=O)Nc1ccc2c(c1)C(=O)N(C)C[C@H](OC)[C@H](C)CN(C)[C@H](C)CO2	none (no result: ERAP1 HTS inh, CaV13 FRET inh, DENV2 CPE)
C[C@@H]1CN([C@@H](C)CO)C(=O)Cc2cc(NC(=O)Cn3cnnn3)ccc2O[C@@H]1CN(C)Cc1ccc(Oc2ccccc2)cc1	none (no result: CaV13 FRET inh)
O=C(C[C@H]1CC[C@H]2[C@@H](COC[C@H](O)CN2CC2CCCCC2)O1)NCC1CC1	none (no result: CaV13 FRET inh)
CO[C@H]1CN(C)C(=O)c2ccc(NC(=O)C3CCC3)cc2OC[C@@H](C)N(Cc2ccncc2)C[C@H]1C	none (no result: PGC1a acetyl inh, CaV13 FRET inh)
C[C@H]1CN([C@@H](C)CO)C(=O)c2cc(NC(=O)Nc3ccc(C(F)(F)F)cc3)ccc2O[C@H]1CN(C)Cc1ccncc1	DENV2 CPE 20.6 (no result: INS-1E GSIS act, CaV13 FRET inh, Ecoli rRNA inh)
CCCCN1C=C(C(=O)OC)C(c2ccccc2Cl)C(C(=O)OC)=C1	CaV13 FRET inh active (no result: PGC1a acetyl inh)
FC(F)(F)c1nc(SCc2ccc(Cl)cc2Cl)n[nH]1	none (no result: INS-1E GSIS act, Ecoli rRNA inh)
Nc1n[nH]c(C2CC2)c1N=Nc1ccc(Cl)c(Cl)c1	Ecoli rRNA inh -52.0
CCCNC(=O)/C(=C/c1cn(S(=O)(=O)N(C)C)c2ccccc12)NC(=O)c1ccc(OC)cc1	Ecoli rRNA inh -26
COc1ccc(CNC(NC(=O)c2ccccc2)(C(F)(F)F)C(F)(F)F)cc1	Ecoli rRNA inh -18.9 (no result: PGC1a acetyl inh)
COc1ccc(-c2cc(C#N)nc(NN)n2)cc1	DENV2 CPE 47 (no result: ERAP1 HTS inh)
CC(=O)c1c(C)[nH]c(C(=O)NC2CCCCC2)c1C	none (no result: ERAP1 HTS inh, INS-1E GSIS act, DENV2 CPE, Ecoli rRNA inh)
C[C@@H]1CN([C@@H](C)CO)C(=O)c2cc(NC(=O)CCCN(C)C)ccc2O[C@@H]1CN(C)Cc1ccccc1	DENV2 CPE 29.5 (no result: CaV13 FRET inh)

Bioassay records from PubChem BioAssay.
